tim23-1 inh = growth inhibitors of tim23-1 mutant yeast, primary screen, luminescence, uHTS | S. cerevisiae tim23-1 growth, BacTiter-Glo luminescence, 24 h | AID 463212, 2010 | inhibition, % at 20 µM | 330,000 tested, 1.3% active;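 active means growth inhibition of the mutant yeast at or above 50%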;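 further: temperature-sensitive mutant grown at 25 °C; plate controls were DMSO-treated mutant yeast for no effect and medium wells lacking yeast for full effect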
PfHsp90 yeast 2 = growth inhibition of PfHsp90-expressing yeast, primary screen, antimalarial PfHsp90 inhibitor project, S. cerevisiae, BacTiter-Glo luminescence, single point, set 2. BacTiter-Glo ATP, 48 h; yeast lacking PDR1 and PDR3 efflux regulators. inhibition, % at 9.4 µM. 310,000 tested, 0.32% active. AID 504621, 2011;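 active means every replicate shows inhibition above about 80%, whatever the replicate mean, limit read from the data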;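 further: 0% = DMSO neutral controls and 100% = 20 µM radicicol positive controls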
NALP3 yeast inh = NALP3 inflammasome inhibitors in reconstituted yeast, primary screen, luminescence, uHTS | Yeast reconstituted NLRP3/ASC/caspase-1, beta-gal luminescence, 24 h | inhibition, % at 10 µM | 330,000 tested, 0.39% active | AID 2825, 2010;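 active means inhibition of 50% or more; inactive means inhibition below 50%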;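 further: plate controls were induced DMSO wells for no effect and uninduced yeast grown without galactose for full effect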
TIM10 inh = growth inhibitors of isogenic TIM10 control yeast, primary screen, counter-screen for tim10-1 yeast inhibitor project, luminescence, uHTS | AID 463195, 2010 | inhibition, % at 10 µM | 330,000 tested, 1.4% active | S. cerevisiae TIM10 strain growth, BacTiter-Glo luminescence, 24 h;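 active means inhibition of 40% or more at the single tested concentration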;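 further: wild-type TIM10 isogenic control strain grown at permissive 25 °C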
tim10-1 inh = growth inhibitors of tim10-1 mutant yeast, primary screen, luminescence, uHTS. S. cerevisiae tim10-1 ts strain growth, BacTiter-Glo, 24 h. inhibition, % at 20 µM. 330,000 tested, 2.2% active. AID 463190, 2010;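 active means inhibition of at least 40%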;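 further: mutant grown at 25 °C; 0% = DMSO wells with yeast and 100% = wells holding no yeast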
tim10-1 confirm = growth inhibitors of tim10-1 mutant yeast, confirmation, single concentration, luminescence, S. cerevisiae; 7,400 tested, 56% active; AID 463213, 2010; inhibition, % at 20 µM; S. cerevisiae tim10-1 ts strain growth, BacTiter-Glo, 24 h; shares compounds with tim10-1 inh;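 active means inhibition of yeast growth at or above a set limit in either of two repeat tests at 20 µM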;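 further: tim10-1 mutant grown at permissive 25 °C to find synthetic lethal compounds; 0% = DMSO yeast wells and 100% = medium wells without yeast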
TIM10 conf = growth inhibitors of wild-type TIM10 yeast, confirmation, counter-screen for tim10-1 synthetic lethality project, single concentration, luminescence, S. cerevisiae; shares compounds with TIM10 inh; S. cerevisiae tim10 strain growth, BacTiter-Glo luminescence, 24 h; inhibition, % at 10 µM; 4,600 tested, 63% active;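 active means inhibition of yeast growth at or above a set limit in either of two replicates at 10 µM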;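 further: this counterscreen used the strain with wild-type TIM10; 0% = yeast with DMSO and 100% = medium wells lacking yeast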
tim23-1 confirm = tim23-1 mutant yeast growth inhibitors, confirmation, luminescence, single concentration | shares compounds with tim23-1 inh | S. cerevisiae tim23-1 growth, BacTiter-Glo luminescence, 24 h | inhibition, % at 20 µM | 4,400 tested, 83% active | AID 463218, 2010;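 active means inhibition above about 39% in either of two replicate wells at 20 µM, limit read from the data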;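 further: temperature-sensitive tim23-1 mutant grown at 25 °C; 0% = DMSO wells with yeast and 100% = medium wells without yeast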
* = called active by the depositor; . = no result shown. Rows were chosen to be rich in hits. Some 3.7% of all compounds tested hit in one or more screens of this group.

SMILES	tim23-1 inh	PfHsp90 yeast 2	NALP3 yeast inh	TIM10 inh	tim10-1 inh	tim10-1 confirm	tim23-1 confirm	others
CC(=O)Oc1ccc(/C=C2/SC(=S)N(Cc3ccccc3)C2=O)cc1	4	5	15	19	-18	.	.
CC(=O)c1ccc(N(C(=O)CNC(=O)c2ccco2)C(C(=O)NC2CCCC2)c2cccnc2)cc1 (stereo unspecified)	-8	-18	11	14	6	.	.
Fc1cccc(-n2cc(-c3ccccc3)c3c(=S)nc[nH]c32)c1	55*	-98	8	36	40*	32*	48*
CCOC(=O)c1ccc(N=Cc2nc(-c3ccccc3)oc2OC(C)=O)cc1	58*	-5	9	45*	71*	55*	83*	TIM10 conf=68*
COc1cc(C)c(Br)cc1S(=O)(=O)NCc1ccncc1	0	-5	3	-9	4	.	.
Cc1ccccc1/C(N)=N/OC(=O)c1ccc(F)cc1	74*	-7	-14	73*	44*	43*	67*	TIM10 conf=56*
Nc1ncnc2c1ncn2[C@@H]1O[C@H](COP(=O)(O)OP(=O)(O)OP(=O)(O)O)[C@@H](O)[C@H]1O	84*	88*	2	70*	84*	80*	87*	TIM10 conf=68*
O=C(Nc1cccc(Cl)c1)C1=Cc2cc(Cl)ccc2OC1	-9	-19	18	28	1	.	.
Cc1ccc2nc(Nc3ccc(F)cc3)c3nncn3c2c1	37	-13	21	29	1	.	.
CCC(C(=O)NCc1ccco1)n1nc(C)n2c(cc3occc32)c1=O (stereo unspecified)	6	0	6	8	-4	.	.
CCOc1ccccc1-c1nnc(SCC(=O)NC2CC2)n1CC	8	1	10	10	14	.	.
CN(C)S(=O)(=O)Oc1cccc(C(=O)Nc2cccc(Cl)c2)c1	46	.	21	77*	55*	46*	.	TIM10 conf=72*
Cc1ccc(OCc2cc(C(=O)N3CCN(c4ccccc4)CC3)no2)cc1C	-3	-10	30	-9	-12	.	.
CN(Cc1c(F)cccc1Cl)C(=O)CNC(=O)c1cccs1	8	32	0	-2	14	.	.
COc1cccc(-n2nc(C#N)c(Cl)cc2=O)c1	62*	-38	-16	55*	68*	56*	63*	TIM10 conf=39*
Cc1ccc(Nc2cc(C)nn2-c2nc(C)cc(C)n2)cc1	53*	-25	35	44*	47*	25	47*	TIM10 conf=-25
NC1=NC(c2ccccc2)=NC1(NC(=O)c1ccccc1)C(Cl)Cl (stereo unspecified)	10	-9	5	15	2	.	.
O=C1NN=C(c2ccc(Cl)cc2)CC1c1cccc(Cl)c1 (stereo unspecified)	56*	.	10	7	41*	27	54*
Nc1nc(Nc2cccc(F)c2)nc2ccccc12	29	36	15	40	35	.	.	TIM10 conf=30
CCC1(C(=O)OC)NC(c2ccco2)C2C(=O)N(c3ccccc3)C(=O)C21 (stereo unspecified)	6	.	0	-2	9	.	.
CCCCC(CC)C(=O)NCc1ccc(F)cc1 (stereo unspecified)	28	-8	27	-3	3	.	.
Nc1nc(N)c2cc(Sc3ccc4ccccc4c3)ccc2n1	59*	.	31	17	89*	84*	68*
O=C1C(=O)N(CCCN2CCOCC2)C(c2ccc(F)cc2)/C1=C(\O)c1ccc2c(c1)OCCO2 (stereo unspecified)	7	-4	-5	-5	20	.	.

Bioassay records from PubChem BioAssay.
